For some of these results: Results with a measured potency or affinity are listed apart. The source made the active and inactive calls. Unless noted, no rule for the calls is given here.
Legend:
[1] = antimalarial activity against Dd2 strain (AID 2302;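 active = growth inhibition above 50% at the single 2 µM test dose, taken to imply half-maximal potency below 2 µM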;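 also: 0% = DMSO untreated growth and 100% = chloroquine plus artemisinin killed control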); conditions: P. falciparum Dd2 in RBCs, LDH growth readout, 72 h; at 2 µM; hits give high values
[2] = human hepatoma cell viability loss – ATP luminescence, cytotoxicity control for P. falciparum antimalarial project, primary screen (AID 2303;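 active = inhibition above 50%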;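 also: 0% = DMSO wells and 100% = digitonin-killed cells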); conditions: HepG2 viability, 24-48 h, at 10 µM, hits give high values
[3] = target: L-lactate dehydrogenase (Plasmodium falciparum (isolate CDC / Honduras)) (UniProt Q27743); assay: PfLDH activity inhibition – cell lysate, 3D7 strain, counter-screen for P. falciparum growth inhibition project (AID 2304);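 also: 0% = vehicle and 100% = reference inhibitor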; conditions: P. falciparum 3D7 crude extract, LDH APAD/NBT absorbance; at 2 µM; hits give high values
[4] = inhibition of 3D7 malaria parasite growth – strain 3D7 (AID 2306);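 also: 0% = DMSO wells and 100% = chloroquine plus artemisinin control wells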; conditions: P. falciparum 3D7 erythrocytic growth, LDH absorbance, 72 h; at 2 µM; hits give high values
[5] = target: Calcium-dependent protein kinase 1 (Plasmodium falciparum (isolate 3D7)) (UniProt P62344); assay: PfCDPK1 kinase inhibitors, biochemical, TCAMS library (AID 1159585; cut-off not given, nearly all actives have IC50 up to about 0.98 µM;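 also: inhibitors leave more ATP so luminescence rises with inhibition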); conditions: recombinant PfCDPK1, Kinase-Glo ATP depletion luminescence
[6] = target: Plasmodium falciparum protein kinase 6 (PK6, PF3D7_1337100) (UniProt Q8IDW1); assay: PfPK6 kinase inhibitors, biochemical, TCAMS library (AID 1159586); conditions: recombinant PfPK6, Kinase-Glo ATP depletion luminescence
[7] = target: Protein kinase 7 (PK7), Plasmodium falciparum 3D7 (PF3D7_0213400) (UniProt Q7YTF7); assay: inhibition of Plasmodium PK7 catalytic activity – biochemical, TCAMS antimalarial set, Kinase-Glo luminescence (AID 1159587); conditions: recombinant PfPK7, Kinase-Glo ATP depletion luminescence
[8] = target: Calcium-dependent protein kinase 4 (Plasmodium falciparum (isolate 3D7)) (UniProt Q8IBS5); assay: PfCDPK4 kinase inhibitors, biochemical, TCAMS library (AID 1159588; cut-off not given, nearly all actives have IC50 up to about 0.91 µM); conditions: recombinant PfCDPK4, Kinase-Glo ATP depletion luminescence
Chain of Calcium-dependent protein kinase 4 (Plasmodium falciparum (isolate 3D7)) (Q8IBS5 whole entry, looked up): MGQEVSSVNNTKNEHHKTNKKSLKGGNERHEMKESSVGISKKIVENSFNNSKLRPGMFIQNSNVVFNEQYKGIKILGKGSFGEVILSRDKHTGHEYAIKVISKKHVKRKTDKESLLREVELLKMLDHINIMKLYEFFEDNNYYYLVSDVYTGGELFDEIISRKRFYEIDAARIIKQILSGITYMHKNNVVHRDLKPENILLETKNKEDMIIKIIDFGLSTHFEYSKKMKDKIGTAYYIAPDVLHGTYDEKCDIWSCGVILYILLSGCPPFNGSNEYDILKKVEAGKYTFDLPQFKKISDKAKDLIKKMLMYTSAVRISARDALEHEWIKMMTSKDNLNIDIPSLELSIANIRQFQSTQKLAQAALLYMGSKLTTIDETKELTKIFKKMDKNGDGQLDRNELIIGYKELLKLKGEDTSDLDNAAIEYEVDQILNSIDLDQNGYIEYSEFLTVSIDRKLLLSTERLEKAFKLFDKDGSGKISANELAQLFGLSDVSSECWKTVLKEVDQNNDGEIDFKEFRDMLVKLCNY

Chain of Plasmodium falciparum protein kinase 6 (PK6, PF3D7_1337100) (Q8IDW1 1-305): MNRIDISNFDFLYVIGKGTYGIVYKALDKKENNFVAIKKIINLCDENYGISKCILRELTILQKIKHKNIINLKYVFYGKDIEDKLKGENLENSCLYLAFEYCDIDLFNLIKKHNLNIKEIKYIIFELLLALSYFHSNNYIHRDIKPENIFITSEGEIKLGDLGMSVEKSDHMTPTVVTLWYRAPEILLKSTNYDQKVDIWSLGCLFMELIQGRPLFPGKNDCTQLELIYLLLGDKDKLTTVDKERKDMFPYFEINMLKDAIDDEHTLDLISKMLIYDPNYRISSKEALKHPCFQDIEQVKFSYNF
Chain of L-lactate dehydrogenase (Plasmodium falciparum (isolate CDC / Honduras)) (Q27743 whole entry, looked up): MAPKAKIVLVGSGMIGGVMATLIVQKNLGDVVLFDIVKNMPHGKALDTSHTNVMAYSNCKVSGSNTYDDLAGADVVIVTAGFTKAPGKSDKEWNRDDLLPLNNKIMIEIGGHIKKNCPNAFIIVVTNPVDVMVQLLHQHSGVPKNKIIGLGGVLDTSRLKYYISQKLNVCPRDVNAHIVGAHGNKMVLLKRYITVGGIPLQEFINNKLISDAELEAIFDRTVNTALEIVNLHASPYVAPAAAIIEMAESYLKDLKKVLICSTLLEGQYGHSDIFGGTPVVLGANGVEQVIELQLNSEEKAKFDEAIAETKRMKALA
Chain of Protein kinase 7 (PK7), Plasmodium falciparum 3D7 (PF3D7_0213400) (Q7YTF7 1-343): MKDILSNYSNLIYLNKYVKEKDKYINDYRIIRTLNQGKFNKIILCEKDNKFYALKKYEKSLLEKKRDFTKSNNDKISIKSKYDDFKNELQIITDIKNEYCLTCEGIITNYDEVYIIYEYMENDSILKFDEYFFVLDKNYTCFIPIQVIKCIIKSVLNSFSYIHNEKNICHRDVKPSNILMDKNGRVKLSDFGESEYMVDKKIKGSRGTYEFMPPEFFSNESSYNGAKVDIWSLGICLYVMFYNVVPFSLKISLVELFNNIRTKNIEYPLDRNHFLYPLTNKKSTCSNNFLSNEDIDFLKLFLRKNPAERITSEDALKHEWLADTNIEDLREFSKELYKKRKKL
Chain of Calcium-dependent protein kinase 1 (Plasmodium falciparum (isolate 3D7)) (P62344 whole entry, looked up): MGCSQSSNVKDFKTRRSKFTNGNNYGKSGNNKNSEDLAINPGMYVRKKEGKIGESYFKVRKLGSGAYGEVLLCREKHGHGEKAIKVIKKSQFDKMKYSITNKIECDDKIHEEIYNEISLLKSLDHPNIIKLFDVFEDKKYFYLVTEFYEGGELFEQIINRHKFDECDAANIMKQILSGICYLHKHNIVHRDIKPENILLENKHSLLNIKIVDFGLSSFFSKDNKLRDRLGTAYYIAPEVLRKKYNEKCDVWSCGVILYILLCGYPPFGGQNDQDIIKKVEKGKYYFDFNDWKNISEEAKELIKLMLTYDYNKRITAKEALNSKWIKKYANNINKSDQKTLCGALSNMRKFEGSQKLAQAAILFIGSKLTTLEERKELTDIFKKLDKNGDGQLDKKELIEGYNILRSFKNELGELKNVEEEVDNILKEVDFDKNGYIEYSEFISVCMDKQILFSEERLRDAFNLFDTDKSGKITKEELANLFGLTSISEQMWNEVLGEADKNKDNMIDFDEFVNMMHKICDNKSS

Cc1cc(NC2CCN(CC3CCCCC3)CC2)nc(Nc2ccccc2Cl)n1
active: growth inhibition [4] 100%
inactive: growth inhibition [1] 31% | inhibition [2] 28% | inhibition [3] 4% | outcome [5] | outcome [6] | outcome [7] | outcome [8]

Cn1cc(C(=O)Nc2cccc(-c3cccc(-c4nc5ccccc5[nH]4)c3)c2)n(C)c1=O
inactive: inhibition [2] 0% | inhibition [3] -6% | outcome [5] | outcome [6] | outcome [7] | outcome [8]
active: growth inhibition [1] 60% | growth inhibition [4] 99%

CCn1cnc2c(N3CCCCS3(=O)=O)cc(C(=O)N[C@@H](Cc3ccccc3)[C@H](O)CNC3CCOCC3)cc21
active: growth inhibition [1] 87% | growth inhibition [4] 99%
inactive: inhibition [2] 7% | inhibition [3] 6% | outcome [5] | outcome [6] | outcome [7] | outcome [8]

COc1cccc(Nc2nc(N)c3ccccc3n2)c1
inactive: growth inhibition [1] 47% | inhibition [2] 18% | inhibition [3] -2% | outcome [5] | outcome [6] | outcome [7] | outcome [8]
active: growth inhibition [4] 88%

COc1ccc2nc(C)cc(NN=Cc3cccc([N+](=O)[O-])c3)c2c1
active: growth inhibition [1] 97% | growth inhibition [4] 102%
inactive: inhibition [2] 6% | inhibition [3] 7% | outcome [5] | outcome [6] | outcome [7] | outcome [8]

Cn1ccnc1CNC(=O)c1ccc(-c2ccc(-c3nc4ccc(C(F)(F)F)cc4[nH]3)s2)cc1
inactive: growth inhibition [1] 43% | inhibition [2] 40% | inhibition [3] 3% | outcome [5] | outcome [6] | outcome [7] | outcome [8]
active: growth inhibition [4] 101%

CCN(CC)CCN(CCCc1ccc(-c2ccc(C(F)(F)F)cc2)cc1)C(=O)Cn1c(CCc2cccc(F)c2F)nc(=O)c2c1CCC2
active: growth inhibition [4] 92%
inactive: growth inhibition [1] 27% | inhibition [2] 38% | inhibition [3] -2% | outcome [5] | outcome [6] | outcome [7] | outcome [8]

CN(C)c1cccc2c1nc(-c1ccc3c(c1)CCO3)n2CCNCc1ccccc1
active: growth inhibition [1] 85% | growth inhibition [4] 99%
inactive: inhibition [2] 6% | inhibition [3] 0% | outcome [5] | outcome [6] | outcome [7] | outcome [8]

Cc1cccc(S(=O)(=O)Nc2cccc(CCN3CCC(N4CCCCC4)CC3)c2)c1
active: growth inhibition [4] 87%
inactive: growth inhibition [1] 13% | inhibition [2] 15% | inhibition [3] -2% | outcome [5] | outcome [6] | outcome [7] | outcome [8]

Cc1nc(N)nc(N)c1CCCOc1ccccc1Cl
inactive: growth inhibition [1] 5% | inhibition [2] 40% | inhibition [3] -1% | outcome [5] | outcome [6] | outcome [7] | outcome [8]
active: growth inhibition [4] 98%

C[C@]12CC3CC(Nc4nc(N5CCOCC5)nc5ccccc45)(C1)C[C@@](C)(C3)C2
active: growth inhibition [4] 95%
inactive: growth inhibition [1] 14% | inhibition [2] 31% | inhibition [3] -5% | outcome [5] | outcome [6] | outcome [7] | outcome [8]

CC(C)(C)c1nn(-c2ccccc2)c2[nH]c(=O)c(CNC3CCCC3)cc12
active: growth inhibition [1] 70% | growth inhibition [4] 100%
inactive: inhibition [2] 7% | inhibition [3] 5% | outcome [5] | outcome [6] | outcome [7] | outcome [8]

CN1CCN(c2ccnc3ccc(NC(=O)Nc4ccc(-c5ccncc5)c5ccccc45)cc23)CC1
inactive: inhibition [3] -4% | outcome [5] | outcome [6] | outcome [7] | outcome [8]
active: growth inhibition [1] 84% | inhibition [2] 76% | growth inhibition [4] 101%

COc1ccc(NC(=O)CCNc2cc(C)nc(NCCc3ccccc3)n2)cc1
inactive: growth inhibition [1] 0% | inhibition [2] 3% | inhibition [3] -2% | outcome [5] | outcome [6] | outcome [7] | outcome [8]
active: growth inhibition [4] 85%

COc1cc(C(=O)N2CCN(C(C)C)CC2)ccc1CN(C)CCCCN1CCN(c2cccc(Cl)c2Cl)CC1
inactive: inhibition [3] 6% | outcome [5] | outcome [6] | outcome [7] | outcome [8]
active: growth inhibition [1] 98% | inhibition [2] 79% | growth inhibition [4] 101%

CCn1ccc2c(N3CCCS3(=O)=O)cc(C(=O)N[C@@H](Cc3ccccc3)[C@H](O)CNC3CCCCC3)cc21
active: growth inhibition [1] 98% | growth inhibition [4] 97%
inactive: inhibition [2] -1% | inhibition [3] 1% | outcome [5] | outcome [6] | outcome [7] | outcome [8]

CC(C)(C)c1nn(-c2ccccc2)c2[nH]c(=O)c(CNCc3ccc4c(c3)OCO4)cc12
inactive: growth inhibition [1] 32% | inhibition [2] 1% | inhibition [3] 3% | outcome [5] | outcome [6] | outcome [7] | outcome [8]
active: growth inhibition [4] 92%

c1cc(-c2ccc(CNC3CCOCC3)cc2)cc(-c2nc3ccccc3[nH]2)c1
inactive: inhibition [2] 30% | inhibition [3] 3% | outcome [5] | outcome [6] | outcome [7] | outcome [8]
active: growth inhibition [1] 100% | growth inhibition [4] 100%

Cc1cccc2[nH]c(-c3ccc(-c4ccc(CN5CCN(CCO)CC5)cc4)cc3)nc12
active: growth inhibition [1] 97% | growth inhibition [4] 100%
inactive: inhibition [2] 20% | inhibition [3] -4% | outcome [5] | outcome [6] | outcome [7] | outcome [8]

Cc1cccc2[nH]c(-c3ccc(-c4ccc(NC(=O)Nc5ccc(F)c(F)c5F)cc4)s3)nc12
active: growth inhibition [1] 99% | inhibition [2] 58% | growth inhibition [4] 100%
inactive: inhibition [3] 2% | outcome [5] | outcome [6] | outcome [7] | outcome [8]

Cc1cc(NN=Cc2ccc(Cl)cc2)c2cc(F)ccc2n1
inactive: inhibition [2] 6% | inhibition [3] 2% | outcome [5] | outcome [6] | outcome [7] | outcome [8]
active: growth inhibition [1] 98% | growth inhibition [4] 101%

CN(C)CCNC(=O)NC1CN(c2ncnc3cc(-c4ccccc4)sc23)C1
active: growth inhibition [4] 100%
inactive: growth inhibition [1] 39% | inhibition [2] 7% | inhibition [3] 5% | outcome [5] | outcome [6] | outcome [7] | outcome [8]

COc1ccc2nccc([C@@H](O)CN3CCC(NC(=O)c4ccc(Oc5ccccc5)cc4)CC3)c2c1
inactive: growth inhibition [1] 13% | inhibition [2] 39% | inhibition [3] 2% | outcome [5] | outcome [6] | outcome [7] | outcome [8]
active: growth inhibition [4] 82%

N#Cc1ccc2c(c1)CCN(CCC1CCC(NC(=O)/C=C/c3ccc(Cl)c(Cl)c3)CC1)CC2 (stereo not given)
active: growth inhibition [1] 51% | growth inhibition [4] 100%
inactive: inhibition [2] 31% | inhibition [3] -11% | outcome [5] | outcome [6] | outcome [7] | outcome [8]

Cc1cccc(-c2nn(-c3ccccc3)c3[nH]c(=O)c(CNC4CCCC4)cc23)c1
active: growth inhibition [1] 97% | growth inhibition [4] 98%
inactive: inhibition [2] 18% | inhibition [3] -2% | outcome [5] | outcome [6] | outcome [7] | outcome [8]

NC(=O)c1ccc(NCC(=O)Nc2cccc(-c3cccc(-c4nc5ccccc5[nH]4)c3)c2)cc1
active: growth inhibition [4] 99%
inactive: growth inhibition [1] 30% | inhibition [2] 9% | inhibition [3] -3% | outcome [5] | outcome [6] | outcome [7] | outcome [8]

CC(=O)Nc1nc(C(=O)Nc2cccc(-c3cccc(-c4nc5ccc(F)cc5[nH]4)c3)c2)cs1
active: growth inhibition [1] 100% | growth inhibition [4] 101%
inactive: inhibition [2] 39% | inhibition [3] -2% | outcome [5] | outcome [6] | outcome [7] | outcome [8]

CN1CC[C@@H](Oc2cc(C(=O)NCc3ccc(Cl)c(Cl)c3)ccc2C(F)(F)F)C1
active: growth inhibition [4] 88%
inactive: growth inhibition [1] 4% | inhibition [2] 8% | inhibition [3] 2% | outcome [5] | outcome [6] | outcome [7] | outcome [8]

CC(=O)Nc1ccc2[nH]cc(C3CCN(CCC4CCN(C(=O)/C=C/c5ccc(Cl)c(Cl)c5)CC4)CC3)c2c1
inactive: growth inhibition [1] 7% | inhibition [2] 13% | inhibition [3] 4% | outcome [5] | outcome [6] | outcome [7] | outcome [8]
active: growth inhibition [4] 95%

CCCc1cc(Cc2cnc(N)nc2N)ccc1OCCCCCC(=O)OCC
inactive: growth inhibition [1] 1% | inhibition [2] -11% | inhibition [3] 0% | outcome [5] | outcome [6] | outcome [7] | outcome [8]
active: growth inhibition [4] 97%

N/C(=N\c1cccc(Cc2ccc([N+](=O)[O-])cc2)n1)Nc1ccccc1
inactive: growth inhibition [1] 19% | inhibition [2] 28% | inhibition [3] 4% | outcome [5] | outcome [6] | outcome [7] | outcome [8]
active: growth inhibition [4] 96%

O=C(NCCCCN1CCC(c2ccc3c(c2OCCO)CCCC3)CC1)c1ccc2oc(-c3ccc(C(F)(F)F)cc3)cc2c1
active: growth inhibition [1] 56% | inhibition [2] 54% | growth inhibition [4] 93%
inactive: inhibition [3] 4% | outcome [5] | outcome [6] | outcome [7] | outcome [8]

O=C(NCCCCN1CCN(c2cccc3c2OCCO3)CC1)c1ccc(NC(=O)c2cc(Cl)cc(Cl)c2)cc1
active: growth inhibition [1] 89% | growth inhibition [4] 101%
inactive: inhibition [2] 21% | inhibition [3] -3% | outcome [5] | outcome [6] | outcome [7] | outcome [8]

COc1cc2ncnc(NCCc3ccccc3Cl)c2cc1OC
inactive: growth inhibition [1] 11% | inhibition [2] 0% | inhibition [3] 3% | outcome [5] | outcome [6] | outcome [7] | outcome [8]
active: growth inhibition [4] 88%

O=C(NC1CCN(CCCOc2ccnc3cc(Cl)ccc23)C1)c1ccc(Br)cc1 (stereo not given)
active: growth inhibition [1] 87% | growth inhibition [4] 86%
inactive: inhibition [2] 21% | inhibition [3] 2% | outcome [5] | outcome [6] | outcome [7] | outcome [8]
